Key:
Assay in all cases: PBM binding z-score (relative to random genomic background probes); higher = stronger binding; sequences stand for … in GC…GCGATTGACAGCGTAGAATGAAGG
[1] = system: PPARg:RXRa DBDmut IVT, anti-RXR (DBD mutation: RXRa K156A/R161A, NR concentration 270 nM, RXRa partner concentration 90 nM)
Outline: (§1)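 The probes on custom Agilent 4×180K protein-binding microarrays were double-stranded, with 34-nt variable regions bearing direct-repeat seeds, single-nucleotide variants, half-site ablations and random human genomic background sequences. Incubation lasted 1 h with ligand-free nuclear receptor dimers in PBS pH 7.4, 2% milk, 0.02% Triton X-100, 1 mM DTT, 0.2 mg/mL BSA and 0.4 mg/ml salmon testes DNA. Antibodies against each partner (one per run) detected bound dimers, and fluorescence scans were regression-normalized. Binding z-scores take the random background probes as reference.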

[2] = system: PPARg:RXRa IVT, anti-PPARg (NR concentration 270 nM, RXRa partner concentration 90 nM)
Outline: as §1

[3] = system: PPARg DBDmut:RXRa IVT, anti-PPARg (DBD mutation: PPARg1 K132A/R137A, NR concentration 270 nM, RXRa partner concentration 90 nM)
Outline: as §1

[4] = system: PPARg DBDmut IVT, anti-PPARg (DBD mutation: PPARg1 K132A/R137A, NR concentration 270 nM)
Outline: as §1

[5] = system: PPARg homodimer (NR concentration 180 nM)
Outline: as §1

[6] = system: PXR:RXRa (NR concentration 270 nM, RXRa partner concentration 90 nM)
Outline: as §1

[7] = system: PXR homodimer (NR concentration 270 nM)
Outline: as §1

[8] = system: RARa:RXR (NR concentration 270 nM, RXRa partner concentration 90 nM)
Outline: as §1

[9] = system: RARa homodimer (NR concentration 270 nM)
Outline: as §1

[10] = system: RARb:RXRa (NR concentration 270 nM, RXRa partner concentration 90 nM)
Outline: as §1

[11] = system: RARb homodimer (NR concentration 270 nM)
Outline: as §1

[12] = system: RARg:RXRa (NR concentration 270 nM, RXRa partner concentration 90 nM)
Outline: as §1

[13] = system: RARg homodimer (NR concentration 270 nM)
Outline: as §1

[14] = system: RXRa DBDmut IVT, anti-RXR (DBD mutation: RXRa K156A/R161A, NR concentration 90 nM)
Outline: as §1

[15] = system: RXRa homodimer (NR concentration 180 nM)
Outline: as §1

[16] = system: THRa:RXRa (NR concentration 90 nM, RXRa partner concentration 90 nM)
Outline: as §1

[17] = system: THRa homodimer (NR concentration 90 nM)
Outline: as §1

[18] = system: VDR homodimer (NR concentration 270 nM)
Outline: as §1

Row | Sequence | PBM binding z-score [1] | PBM binding z-score [2] | PBM binding z-score [3] | PBM binding z-score [4] | PBM binding z-score [5] | PBM binding z-score [6] | PBM binding z-score [7] | PBM binding z-score [8] | PBM binding z-score [9] | PBM binding z-score [10] | PBM binding z-score [11] | PBM binding z-score [12] | PBM binding z-score [13] | PBM binding z-score [14] | PBM binding z-score [15] | PBM binding z-score [16] | PBM binding z-score [17] | PBM binding z-score [18]
1 | ATCTCTAGGTAAAGATAGTTCAGAGAATGCAAAT | 1.37 | 1.42 | 0.582 | 1.54 | 0.983 | 0.864 | 0.342 | 0.707 | 0.924 | 0.573 | 0.692 | 0.65 | 0.767 | -0.136 | 0.482 | 0.724 | 0.0734 | 0.51
2 | CCGAGTAGGTTATGGGGCAGTCAGGCAACGGTGA | 2.72 | 3.05 | -0.267 | -0.985 | 0.752 | -0.312 | 0.274 | -0.198 | 0.265 | 0.933 | 0.983 | 0.587 | 0.165 | -0.557 | 0.291 | 0.277 | -0.143 | -0.221
3 | ATCGAAAGGTCGAGGAGAGTATAGAGAAAGGGAA | 0.194 | 1.22 | 1.53 | 0.209 | 1.53 | 2.33 | 0.36 | 2.76 | 0.436 | 3.9 | 2.25 | 4.13 | 3.86 | 0.539 | 4.21 | 1.94 | -0.151 | 0.103
4 | AATAGAGGGTCACTAGGCCAGAGTAGGTACGAAT | 3.57 | 5.33 | 0.782 | 0.194 | 1.04 | 1.95 | -0.034 | 2.89 | 0.102 | 3.69 | 3.01 | 4.11 | 4.52 | 1.93 | 4.2 | 1.99 | 0.353 | 1.1
5 | CCTTACGGGTCATTGACAGGTTATAGCATTTGGA | 2.34 | 2.72 | 0.642 | 0.325 | 2.77 | 3.94 | 0.591 | 4.67 | 0.122 | 3.64 | 3.04 | 5.75 | 3.8 | 2.9 | 5.07 | 2.91 | 0.494 | 1.67
6 | CTTGAAAGGTCGTGCTCAGGTGAGTATACCAAAC | 0.999 | 2.01 | 1.03 | 0.763 | 1.71 | 3.72 | 0.102 | 4.53 | 0.107 | 3.99 | 2.75 | 5.02 | 3.64 | 2.21 | 5.06 | 4.21 | 0.803 | 1.03
7 | TCTAGCAGGCCAGAGGGTAACTCAAGAGGTACGG | 0.667 | 0.376 | -0.698 | -0.379 | 0.0885 | -0.174 | -0.643 | -0.0159 | -0.296 | 0.332 | 0.228 | 0.127 | 0.174 | -0.0485 | 0.497 | -0.104 | -0.765 | -0.49
8 | CCTACTGGGCCCAAAAGGTCATTGATGCCGATAA | 0.117 | 1.66 | -0.622 | -1.17 | 2.86 | 4.97 | 1.92 | 5.31 | 1.46 | 3.93 | 4.35 | 4.87 | 4.11 | -0.121 | 5.65 | 3.15 | 0.687 | 1.84
9 | CCTAATGGGCCAAAAAGGTCATTGATGCCGATAA | 2.24 | 2.34 | -0.601 | -0.248 | 3.03 | 4.65 | 2.85 | 5.08 | 1.31 | 3.99 | 4.33 | 4.34 | 4.05 | 1.29 | 4.45 | 3.03 | 0.29 | 2.59
10 | CCTCGGAGGACAACAGGAGGTCAGAACTGCCAGA | 0.236 | 0.269 | -1.45 | -1.02 | 1.52 | 1.92 | 0.393 | 2.08 | 0.134 | 2.68 | 3.33 | 3.23 | 3.05 | 0.497 | 1.81 | 2.59 | 0.726 | 0.781
11 | GGAACGAGGGCATTCGAGTTGATAGAATGGCGAT | 2.73 | 1.93 | -0.165 | -0.814 | -0.265 | 3.87 | 1.31 | 0.709 | -0.629 | 1.69 | 0.53 | 1.01 | 1.5 | 2.88 | 0.761 | 3.35 | -0.605 | 3.02
12 | GCTCGGAGGTCAAGGTCAGAGCTTTGTCCGTAGA | 3.94 | 4.68 | -0.342 | -0.512 | 4.12 | 5.61 | 1.32 | 6.17 | 2.29 | 5.37 | 5.13 | 7.02 | 7.59 | 3.19 | 7.07 | 4.24 | 2.72 | 3.21
13 | TCTAGCAGGCCAGAGAGTCACTCAAGAGGTACGG | 0.614 | -0.685 | -1.43 | -1.33 | -0.979 | -0.468 | -0.71 | -0.29 | -0.925 | -0.0563 | -0.56 | -0.0784 | -0.0814 | -0.229 | 0.33 | -0.304 | -1.31 | -0.865
14 | ATGTCTAGGTAACAAGTTCAGTGAAAGAGAGGAC | 2.05 | 2.17 | 1.24 | 0.999 | 0.836 | 1.69 | 1.68 | 0.876 | 0.818 | 1.56 | 1.85 | 1.29 | 1.35 | 0.903 | 0.727 | 1.56 | 0.576 | 2.23
15 | CCTCGCAGGACAGAAGGTCAGAGCTGTCCGCTTT | 0.197 | 0.104 | -2.21 | -1.7 | 1.13 | 1.35 | -0.203 | 1.84 | -0.425 | 2.81 | 3.34 | 2.74 | 2.61 | 0.371 | 1.74 | 1.58 | 0.0874 | 0.0556
16 | ATCGAAACGTCGAGGTGAGTATAGAGAAAGGGAA | -1 | 0.225 | 0.306 | 0.714 | -0.637 | -0.126 | -0.0991 | 0.0247 | -0.11 | 0.508 | -0.0564 | 0.238 | 0.317 | -0.787 | 0.266 | 1.03 | -0.0731 | -0.175
